Cruzain inh noDet: blocks cruzain activity in detergent-free assay; Potency, µM, without a hit: max response, negative = inhibition, hits mostly inhibitors; 200,000 compounds, 2.3% hits; AID 1476; purified cruzain, Z-FR-AMC fluorescence, no detergent; P25779;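 also: plate controls were enzyme without inhibitor for no effect and buffer without enzyme for full effect; nearly all actives have a fitted effect of over 40% in size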
Target sequence (P25779 123-467 limits assumed): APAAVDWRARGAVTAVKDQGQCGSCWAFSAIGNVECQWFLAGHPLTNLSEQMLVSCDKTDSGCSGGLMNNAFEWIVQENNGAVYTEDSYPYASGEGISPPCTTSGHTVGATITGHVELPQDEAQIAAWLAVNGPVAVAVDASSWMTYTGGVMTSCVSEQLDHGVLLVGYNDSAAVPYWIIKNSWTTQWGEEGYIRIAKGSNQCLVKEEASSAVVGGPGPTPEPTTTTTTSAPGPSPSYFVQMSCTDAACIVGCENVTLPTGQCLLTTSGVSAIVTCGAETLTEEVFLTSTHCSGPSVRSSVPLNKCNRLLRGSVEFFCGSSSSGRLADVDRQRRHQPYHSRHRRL
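Purified cruzain at 1.5 nM, pre-incubated 15 min with compound at room temperature in 100 mM sodium acetate pH 5.5, 5 mM DTT, 0.00005% Triton X-100. Reaction started with 2 uM Z-FR-AMC; AMC fluorescence increase over 60 s gives rate.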
Cruzain Triton: inhibitors of Trypanosoma cruzi cruzain with detergent. P25779. purified cruzain, Z-FR-AMC fluorescence, 0.01% Triton. Potency, µM, for the others: max response, negative = inhibition, hits mostly inhibitors. 200,000 compounds, 0.43% hits. AID 1478;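 also: plate controls were neutral wells for no effect and buffer without enzyme for full effect; nearly all actives have a fitted effect of over 40% in size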
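Steps: dispense cruzain (1.5 nM final) in acetate buffer pH 5.5 with DTT and 0.01% Triton X-100; pin-transfer compounds; incubate 15 min RT; add Z-FR-AMC (2 uM final); read fluorescence every 30 s, using the 60 s intensity change.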
Numbers without * were called inactive; ? = inconclusive; ! = not confirmed by another sample. An excerpt weighted towards active compounds, which were near 2.5% of everything screened. Calls follow the shape of the dose curve; as a rule, active = well fitted curve in the direction sought with a large enough effect; inconclusive = small, poorly fitted or top-dose-only effect, or another doubt; inactive = no such curve, though single readings can be large; an effect the other way counts as inactive or inconclusive. Potency is read from the fitted curve at half-maximal effect.

SMILES	Cruzain inh noDet	Cruzain Triton
CC(=O)Nc1ccc(NC(=O)c2ccc3c(c2)N(Cc2cccc(Cl)c2)C(=O)c2ccccc2S3(=O)=O)cc1	-20%	-5%
COc1ccc(N2CCN(C(=O)c3cccn3-c3nnc(N4CCCC4)s3)CC2)cc1	2%	0%
Cc1cc([N+](=O)[O-])ccc1-c1ccc(C2Nc3ccccc3C(=O)N2O)o1 (configuration not stated)	20µM*	-5%
Cc1ccccc1OCCn1nc(C(=O)O)c2ccccc2c1=O	16%	-5%
CCOC(=O)CNCCC(=O)c1ccc(Br)cc1	10µM*	25µM*
CCOc1ccc(-c2cc(C(=O)Nc3ccc(NC(C)=O)cc3)no2)cc1	-4%	-1%
Cc1ccc(NC(=O)CN2CCC(NC(=O)C3CCCCC3)CC2)c(Br)c1	-13%	-2%
CCN(CC)CCOC(=O)c1ccc(NC(=O)c2cc3cccc(OC)c3oc2=O)cc1	18%	0%
CCOc1cc(C2Nc3cccc4cccc(c34)N2)ccc1O	16µM*	-2%
Cc1cc2oc(C(=O)Nc3ccc(S(=O)(=O)N(C)c4ccccc4)cc3)cc(=O)c2cc1C	1%	0%
CCC(CC)c1nnc(NC(=O)c2cccc(S(=O)(=O)N3CCc4ccccc43)c2)s1	?	-2%
O=C(Nc1nc(-c2ccc3c(c2)OCCO3)cs1)c1ccc(S(=O)(=O)N2CCCCC2)cc1	13µM*	-1%
CN1c2ccccc2C(C)(C)C12C=Nc1c(cc(N3CCOCC3)c3ccccc13)O2 (configuration not stated)	25µM*	1%
CC(=O)N1c2ccc(S(=O)(=O)NCC3CCC(C(=O)Nc4cccc(C)c4C)CC3)cc2CC1C (configuration not stated)	?	0%
Cn1cnc2c(=O)oc3ccc(S(=O)(=O)N4CCN(c5cccc(Cl)c5)CC4)cc3c21	-2%	-2%
O=C(O)C(=Cc1ccc(-c2ccccc2)cc1)C(=O)O	3%	7%
CS(=O)(=O)Nc1ccc(-c2nc3ccccc3s2)cc1	-6%	-18%
O=c1c2cccnc2n(Cc2ccccc2F)c(=O)n1Cc1ccccc1Cl	-6%	-1%
Fc1ccc(Nc2nc(N3CCOCC3)c3ccccc3n2)cc1	16µM*	?
O=C(CN1C(=O)C2C3CCC(C3)C2C1=O)OCC(=O)c1cccc([N+](=O)[O-])c1 (configuration not stated)	-11%	0%
Cc1nnc(NC(=O)CSc2nnc3c(n2)[nH]c2ccccc23)s1	5%	-3%
CCOc1ccc(S(=O)(=O)NCc2cccn2Cc2cccc(C)c2)cc1	-1%	-8%
CCOc1ccc(NC(=O)c2ccc3c(c2)c(C)c(C)n3Cc2ccc(F)cc2)cc1	25µM*	2%
CN1[C@@H]2CC[C@H]1CC(OC(=O)[C@@H](CO)c1ccccc1)C2 (some centres not stated)	2%	-1%
Cc1ccc(NC(=O)C(Cc2ccccc2)NS(=O)(=O)c2cccs2)cc1Cl (configuration not stated)	13µM*	-1%
SMILES	Cruzain inh noDet	Cruzain Triton
CCn1c2ccccc2c2cc(/C=N/NC(=O)c3cccc(C)c3)ccc21	7.9µM*	7%
CS(=O)(=O)N(CC(=O)Nc1ccc2c(c1)OCCO2)Cc1ccccc1	0%	1%
O=S1(=O)c2ccccc2N(Cc2ccc(Cl)cc2F)c2ccccc21	32µM*	-9%
COc1ccc(CNc2nc(-c3cccc(NS(C)(=O)=O)c3)nc3ccccc23)c(OC)c1	-6%	2%
COc1ccccc1NC(=S)NC1CCC(CC2CCC(NC(=S)Nc3ccccc3OC)CC2)CC1 (configuration not stated)	4µM*	7%
c1ccc(B2OC[C@@H]3OB(c4ccccc4)O[C@H]([C@@H]4COB(c5ccccc5)O4)[C@@H]3O2)cc1	-2%	0%
CSc1cc2c(cc1C(F)(F)F)N(C(=O)Nc1cccnc1)CC2	7.9µM*	1%
CCOc1ccc(-n2c(Cc3ccccc3)nnc2SCc2nc(-c3cccs3)no2)cc1	11%	-8%
Cc1ccc(N2CCN(S(=O)(=O)c3cc(C(=O)Nc4cc(Cl)cc(Cl)c4)ccc3F)CC2C)cc1 (configuration not stated)	2.5µM*	1%
CC(/C=C1\SC(=S)N(CC(=O)N2CCN(c3ccccc3)CC2)C1=O)=C\c1ccccc1	10µM*	-6%
O=c1c2c3c(sc2n(CCN2CCCC2)c(=O)n1Cc1ccco1)CCCCC3	?	5%
CC1CCN(CCCNC(=O)c2cc(Sc3ccc(F)cc3)nc3ccccc23)CC1	6%	1%
O=C(NNc1nc(-c2ccccc2)c2cc(Br)ccc2n1)c1ccc(S(=O)(=O)N2CCCCC2)cc1	25µM*	-5%
O=C(NC(Cc1ccccc1)C(=O)Oc1ccc2c(C(F)(F)F)cc(=O)oc2c1)OCc1ccccc1 (configuration not stated)	?	11µM*
Cc1nn(Cc2ccccc2Cl)c2sc(C(=O)NC(C)(C)C)cc12	16%	-6%
Cc1ccc(NC(=O)Cn2c(=O)n(Cc3nc(-c4ccccc4)no3)c(=O)c3cc4c(cc32)OCO4)cc1C	10µM*	-2%
Cc1ccc2nc(NC(=O)c3ccc(S(=O)(=O)N4CCCc5ccccc54)cc3)sc2c1	6.3µM*!	1%
CC(C)(C)c1ccc(C(=O)Nc2nnc(Cc3c[nH]c4ccccc34)s2)cc1	?	6%
O=S(=O)(Nc1ccc(-c2nc3cccnc3s2)cc1)c1ccc(Cl)s1	?	-12%
N[C@@H](Cn1ccc(=O)n(Cc2ccccc2C(=O)O)c1=O)C(=O)O	9%	-4%
O=C(Nc1ccc2c(c1)OCO2)[C@@H]1[C@@H]2C(=O)N(C3CCCCC3)C(=O)[C@@H]2C2c3ccccc3C=CN21 (some centres not stated)	20µM*	-6%
Cc1ccc(Nc2ncc(C(=O)N3CCN(c4ccc(F)cc4)CC3)c3ccccc23)cc1Cl	?	-8%
O=C(Nc1ccc2c(c1)OCO2)C1Cc2ccccc2CN1S(=O)(=O)c1cccs1 (configuration not stated)	25µM*	-3%
COc1cccc([C@@H]2Oc3ccc(OC)cc3C[C@H]2OC(=O)NS(=O)(=O)c2ccc(F)cc2)c1	-3%	-1%
CC(=O)Nc1ccc(NC(=O)c2oc3ccc4c(c3c2C)C(=O)CC(C)(C)O4)cc1	?	-9%
SMILES	Cruzain inh noDet	Cruzain Triton
Cc1ccc(Cl)cc1N1CCN(S(=O)(=O)c2cccc(S(=O)(=O)N3CCCC3)c2)CC1	?	3%
O=C(COC(=O)/C=C/c1cccc(C(F)(F)F)c1)NC(c1ccccc1)c1ccccc1	16µM*	0%
COc1cc(OC)cc(C(=O)Nc2ccc3oc(-c4cccc5c(Br)cccc45)nc3c2)c1	2%	0%
COc1ccc2c(c1)c1c(c(=O)n(-c3ccc(OC)c(OC)c3)c(=O)n1Cc1ccccc1C)n2C	9%	-1%
Cc1sc2ncn(CC(=O)N(C)c3ccc(C(C)C)cc3)c(=O)c2c1S(=O)(=O)N1CCC(C)CC1	-5%	-3%
O=C(Nc1nnc(-c2ccc(Cl)cc2)o1)NC1CCCCC1	25µM*	9%
Cc1ccc(C)c(NC(=O)c2cc(S(=O)(=O)N3CCc4ccccc4C3)ccc2F)c1	-3%	2%
c1ccc(N2CCN(c3nc4ccccc4n4nnnc34)CC2)cc1	25µM*	4%
Clc1ccc(CSC2=NCCN2)cc1Cl	-4%	1%
CCc1cc2c(=O)c(-c3cnn(-c4ccccc4)c3)c(C)oc2cc1OCC(=O)Nc1cccc(C)c1	?	-2%
Cc1ccc(C)c(N(C)C(=O)C2CCN(S(=O)(=O)c3cccc4nsnc34)CC2)c1	5%	-2%
COCCCNC(=O)CCc1c(C)nc2cc(-c3ccc(Cl)cc3)nn2c1C	?	-2%
Cc1ccc(-c2nn(-c3ccccc3)cc2/C=N/NC(=O)c2ccc(Br)o2)cc1	?	1%
COc1cc(OC)cc(C(=O)Oc2ccc(/C=N/Nc3nc4ccccc4s3)cc2OC)c1	13µM*	-7%
Cc1ccc(-c2nnc(SCC(=O)c3ccc(Cl)cc3)n2-c2ccccc2)cc1	-10%	2%
O=C(Nc1ccc(Cl)c(-c2nc3cc(Cl)ccc3o2)c1)c1cc2ccccc2o1	?	0%
O=C(Nc1ccc(Cl)cc1)Nc1nnc(SCc2ccccc2)s1	7.9µM*	-1%

From PubChem
